Data taken from PubChem BioAssay AID1345085 (National Center for Advancing Translational Sciences (NCATS), 2018).
Records with an inconclusive call do not appear. Active and inactive are the calls of the source. Calls follow the shape of the dose curve; as a rule, active = well fitted cell-killing curve with a large enough effect; inconclusive = small, poorly fitted or top-dose-only effect, or effect the other way; inactive = no such curve, though single readings can be large or run the other way.

Each compound was assayed on PA-1 (assay: Confirmatory qHTS for gynecologic anti-cancer compounds from libraries of approved drugs and bioactive compounds). Conditions: gynecologic cancer cell panel viability, ATPlite luminescence, 48 h; series mostly up to 57.6 µM.
From the text: National Center for Advancing Translational Sciences [NCATS] Assay Overview: Chemotherapeutic drug responses vary from cancer to cancer and from patient to patient. These variations could be caused by a number of factors including patient genomic background, tumor mutations, tumor heterogeneity, and aspects of drug treatment. Chemotherapeutic drug resistance is also a common issue and can lead to ineffective treatment and patient death. Here we have profiled the cell killing effects of thousands of compounds to characterize the responses in three gynecological cancers, identify cancer-selective compounds, and understand the diversity of responses to these compounds from pan-cancer suppressors to single cell line selective compounds. In this assay, we screened a 7,914 compound drug library that included approved drug and bioactive compounds in six ovarian, three cervical, and two placental cancer cell lines using the ATPlite assay for cell viability. ATPlite is a luminescence based assay reliant on the conversion of a luciferase substrate to light in the presence of ATP. As a cytotoxic compound will suppress growth and decrease the number of cells, the concentration of ATP will decrease, and less light signal will be detected in the well. Hits were selected from the primary screen for follow-up confirmation. For the confirmation screens, the ovarian cancer cell lines included CAOV-3, SK-OV-3, SW 626, ES-2, PA-1, and TOV-21G. The cervical cancer cell lines included HeLa, Ca Ski, and C-33 A. The placental cancer cell lines included JEG-3 and JAR. HEK 293T cells were used as the control cell line to determine the selectivity index. The ATPlite assay was used to determine the IC50 values.
Assay Protocol Summary: 1,000 cells in 4 uL of media were dispensed into white, solid bottom 1536-well plates using a Multidrop Combi (Thermo Scientific). The Assay plates were incubated for 16 hours at 37 C with 5% CO2 in assay plates, followed by the addition of 23 nL of DMSO or drug dissolved in DMSO. . Each compound was assayed in 11 concentrations (1:3 dilution) from 57.5 uM to 0.977 nM, using the automated Wako 1536 Pin Tool workstation and incubated at 37 C with 5% CO2 48 hours. 4 uL of ATPlite, the ATP monitoring reagent, was then added to the each well of the assay plates using the Multidrop Combi reagent dispenser followed by incubation for 15 minutes at room temperature. The resulting luminescence was measured using the ViewLux plate reader.
Also: nearly all actives have a fitted effect of over 55% in size.
Potency is read from the fitted curve at half-maximal effect.

Compound | Potency
CN(C)C1CCN(C(=O)c2ccc(NC(=O)Nc3nc(N4CCOCC4)nc(N4CCOCC4)n3)cc2)CC1 | 1.09 µM (active)
Nc1ccccc1NC(=O)c1ccc(CNC(=O)OCc2cccnc2)cc1 | 1.53 µM (active)
Cn1cc(-c2[nH]c3cc(NC(=O)[C@H](N)C4CCCCC4)cc4c3c2C=NNC4=O)cn1 | 8.63 µM (active)
CCN(CC)CCNC(=O)c1c(C)[nH]c(/C=C2\C(=O)Nc3ccc(F)cc32)c1C | 8.91 µM (active)
CC[C@@]1(O)C(=O)OCc2c1cc1n(c2=O)Cc2cc3c(CN(C)C)c(O)ccc3nc2-1 | 0.273 µM (active)
O=c1cc(CN2CCOCC2)occ1OCCCCCSc1ccnc2cc(C(F)(F)F)ccc12 | 8.63 µM (active)
COc1c(C)c2c(c(O)c1C/C=C(\C)CCC(=O)O)C(=O)OC2 | 2.17 µM (active)
CNc1nc(Nc2ccc(C(=O)N3CCOCC3)cc2OC)ncc1Cl | inactive
Cc1cc(SCc2sc(-c3ccc(C(F)(F)F)cc3)nc2C)ccc1OCC(=O)O | inactive
C[C@@]1(C(=O)Nc2ccc(F)nc2)CCCN1c1nc(Nc2cc(C3CC3)[nH]n2)c2cccn2n1 | 0.0343 µM (active)
CN(C)c1ccc(-c2nc3ncc(Cl)c(N4CCN(CC(=O)Nc5nccs5)CC4)c3[nH]2)cc1 | 3.35 µM (active)
O=C(c1ccc(F)c(F)c1Nc1ccc(I)cc1F)N1CC(O)([C@@H]2CCCCN2)C1 | 15.3 µM (active)
Nc1ccccc1NC(=O)c1ccc(CNc2nccc(-c3cccnc3)n2)cc1 | 1.09 µM (active)
c1cc(N[C@@H]2CCNC2)nc(-c2cnc3ccc(-c4cn[nH]c4)cn23)c1 | 1.72 µM (active)
C=CC(=O)Nc1cccc(Oc2nc(Nc3ccc(N4CCN(C)CC4)cc3)ncc2Cl)c1 | 7.69 µM (active)
CN(C)c1ccc2nc3ccc(=[N+](C)C)cc-3sc2c1 | 21.7 µM (active)
CC(C)n1nc(-c2cc3cc(O)ccc3[nH]2)c2c(N)ncnc21 | 13.7 µM (active)
NC(=O)Nc1cc(-c2cccc(F)c2)sc1C(=O)NC1CCCNC1 (stereo not given) | 1.72 µM (active)
CC1=C(CO)C(=O)O[C@@H]([C@@H](C)[C@H]2CC[C@H]3[C@@H]4C[C@H]5O[C@]56[C@@H](O)C=CC(=O)[C@]6(C)[C@H]4CC[C@]23C)C1 | 1.68 µM (active)
COc1cc(Nc2ncc(F)c(Nc3ccc4c(n3)N(COP(=O)(O)O)C(=O)C(C)(C)O4)n2)cc(OC)c1OC | 9.68 µM (active)

Compound | Potency
CN[C@@H](C)C(=O)N[C@H]1CN(C(=O)CC(C)C)CC[C@H]2CC[C@@H](C(=O)NC(c3ccccc3)c3ccccc3)N2C1=O | inactive
COc1cc(F)c(F)c(Nc2ccc(I)cc2F)c1NS(=O)(=O)C1(CC(O)CO)CC1 (stereo not given) | inactive
O=C(CCCCCCNC(=O)c1cnc(N(c2ccccc2)c2ccccc2)nc1)NO | 3.06 µM (active)
Cc1cnc(Nc2cccc(CN3CCOCC3)c2)nc1Nc1cccc(S(=O)(=O)NC(C)(C)C)c1 | 3.85 µM (active)
CCN1C[C@H](C)n2c(c(O)c3c(=O)n(Cc4ccc(F)c(Cl)c4)nc(C(=O)NC)c32)C1=O | inactive
C#C[C@]1(O)CC[C@H]2[C@@H]3CCC4=CC(=O)CC[C@@H]4[C@H]3CC[C@@]21CC | inactive
CNC(=O)c1ccccc1Sc1ccc2c(/C=C/c3ccccn3)n[nH]c2c1 | 4.32 µM (active)
COc1cc2c(cc1-c1c(C)noc1C)ncc1[nH]c(=O)n(C(C)c3ccccn3)c12 (stereo not given) | 2.17 µM (active)
Cn1cc(-c2ccc3ncc(Cc4ccc5ncccc5c4)n3n2)cn1 | inactive
CCN(CC)CCCC(C)Nc1c2ccc(Cl)cc2nc2ccc(OC)cc12 (stereo not given) | 27.3 µM (active)
NCCOc1cc(C(=O)Nc2cc(OCCN)c3ccccc3n2)nc(C(=O)Nc2cc(OCCN)c3ccccc3n2)c1 | 19.3 µM (active)
C[C@@H](Oc1cc(-c2cnn(C3CCNCC3)c2)cnc1N)c1c(Cl)ccc(F)c1Cl | 6.85 µM (active)
CC(C)Nc1cc(-c2c[nH]c(C(=O)N[C@H](CO)c3cccc(Cl)c3)c2)c(Cl)cn1 | 6.11 µM (active)
CNC(=O)c1nn(C)c2c1C(C)(C)Cc1cnc(Nc3ccc(N4CCN(C)CC4)cc3)nc1-2 | 0.769 µM (active)
CCCC(Nc1nc(-c2ccc(NC(=O)NCC)c(OC)c2)ncc1C)c1cccnc1 (stereo not given) | 0.137 µM (active)
Cc1cc(Nc2nc(N[C@@H](C)c3ncc(F)cn3)ncc2Cl)n[nH]1 | 3.85 µM (active)
NC(=O)c1cnc(-c2ccc(C3(N)CCC3)cc2)c(-c2ccccc2)c1 | 27.3 µM (active)
CCN1CCN(Cc2ccc(-c3cc4c(NC(C)c5ccccc5)ncnc4[nH]3)cc2)CC1 (stereo not given) | 24.3 µM (active)
COC(C(=O)N1Cc2[nH]nc(NC(=O)c3ccc(N4CCN(C)CC4)cc3)c2C1)c1ccccc1 (stereo not given) | 7.69 µM (active)
O=C(O)c1ccc(Nc2ncc3c(n2)-c2ccc(Cl)cc2C(c2c(F)cccc2F)=NC3)cc1 | 0.968 µM (active)
